Source: PubChem BioAssay AID463173 (ICCB-Longwood Screening Facility, Harvard Medical School, 2010)
In all, about 52,000 compounds went through this assay and about 4,300 (8.3%) were called active. Many of the other results were omitted from the sample, so actives are more common in it than they were. A number with no mark means an inactive call. No stated cut-off is given here; in the data, active means survival mostly below about 52% (no sharp cut-off); inactive means mostly above about 56%.

tested on: DeltatarO mutant; test: growth inhibition of S. aureus wild type versus tarO mutant, primary screen, teichoic acid synthesis inhibitors, RN4220, OD600 (AID 463173); details: OD600, 18 h, active compounds read low, screened at 18.75 µg/mL (by protocol)

| Structure (SMILES) | survival |
| --- | --- |
| Cc1nnc(SCc2ccc(Cl)cc2)c2cc3occc3n12 | 28% (active) |
| CCC(Cn1nnc2ccccc2c1=O)NC(=O)Nc1ccc(C)c(C)c1 (stereo not given) | 45% |
| O=C(Nc1ccccc1F)c1nc(SCc2ccccc2F)ncc1Cl | 73% |
| N#CC(C#N)=C1c2ccccc2-c2c1nc1ccccc1[n+]2[O-] | 78% |
| Cc1cc(C)n(-c2nc3ccccc3nc2Nc2cccc(C(F)(F)F)c2)n1 | 75% |
| CCOC(=O)c1c(C)oc2nc(C)nc(NCC3CCN(Cc4ccc(F)cc4)CC3)c12 | 102% |
| O=C(NCCc1ccccc1)C(=O)Nc1cccc(Br)c1 | 68% |
| O=C(Nc1cccc(Cl)c1)C1CCCN(c2ncnc3c2nc2n3CCCCC2)C1 (stereo not given) | 17% (active) |
| Cc1cccc(N2C(=O)C3C(C(=O)NC4CC4)C4C=CC3(O4)C2C(=O)NC2CCCC2)c1 (stereo not given) | 75% |
| CCOC(=O)c1cc2c(=O)n3ccccc3nc2n(CC2CCCO2)c1=NC(=O)c1ccc(OC)cc1OC (stereo not given) | 38% (active) |
| Cc1ccc(NC(=O)Cn2c(=O)n(CCc3ccccc3)c(=O)c3c4c(sc32)CCCC4)c(C)c1 | 92% |
| Cc1ccc(Nc2c(-c3ccc(C)s3)nc3ncccn23)cc1 | 9% (active) |
| Cc1ccc(NC(=O)N2CCN(c3nnc(C)c4c(C)n(-c5ccccc5)nc34)CC2)cc1Cl | 94% |
| O=C(COCc1cc(-c2cccs2)on1)NCc1cccc(Cl)c1 | 117% |
| Cc1cc(C)c2oc(C(=O)Nc3ccc(S(=O)(=O)N4CCCCC4)cc3)cc(=O)c2c1 | 45% (active) |
| Cc1ccc(C)c(N2CCN(C(=O)c3cc(C)nc4c3c(C)nn4-c3ccccc3)CC2)c1 | 126% |
| CCOc1ccc(NC(=O)c2nn(C)c3c2CS(=O)(=O)c2ccccc2-3)cc1 | 60% |
| COCCN(C(=O)C1CC1)c1nnc(-c2cccc(C)c2)s1 | 98% |
| COCCCNC(=O)C(=O)Nc1c2c(nn1-c1cccc(Cl)c1)CSC2 | 79% |
| O=C(CN1CCN(S(=O)(=O)c2cc(Cl)ccc2Cl)CC1)Nc1cccc(F)c1 | 92% |
| Cc1ccc(-c2cn3cccc(C)c3n2)cc1NS(=O)(=O)c1ccccc1 | 41% (active) |
| O=C(CCC1N=C2c3ccccc3N=C(SCc3ccc(Cl)cc3)N2C1=O)NCc1cccs1 (stereo not given) | 47% (active) |
| COc1ccc2oc(=O)cc(CN3CCN(c4ccc(F)cc4)CC3)c2c1 | 61% |
| CCOc1ccc(NC(=O)c2cc(=O)c3cc(CC)ccc3o2)cc1 | 57% |

| Structure (SMILES) | survival |
| --- | --- |
| COc1ccc(OCC2c3cc(OC)c(OC)cc3CCN2C(=O)c2c(F)cccc2F)cc1 (stereo not given) | 112% |
| CCN(C(=O)Cc1c(C(=O)O)[nH]c2ccccc12)c1ccc(OC)cc1 | 65% |
| COc1ccc(C(=O)Nc2nc3nc(C)c(Cl)c(=O)n3[nH]2)cc1 | 100% |
| Cc1ccc(-c2nn3c(C)nnc3c3ccccc23)cc1S(=O)(=O)NC(C)(C)CO | 74% |
| COc1ccccc1-c1noc(-c2ccc(NCCc3ccccc3)c([N+](=O)[O-])c2)n1 | 37% (active) |
| COc1ccc(-c2cn3nc(SCC(=O)Nc4ccc(C)c(Cl)c4)ccc3n2)cc1 | 94% |
| O=C(Nc1ccc(N2CCOCC2)cc1)c1ncn[nH]1 | 86% |
| COc1cccc(CSc2nc3n(n2)C(c2ccccc2C)C(C(=O)Nc2ccccc2OC)=C(C)N3)c1 (stereo not given) | 69% |
| O=C(CSc1nccn1Cc1ccc(Cl)cc1)Nc1nc2ccccc2s1 | 32% (active) |
| Cc1ccc(-c2nn3c(-c4ccc(C)cc4)nnc3c3ccccc23)cc1 | 20% (active) |
| COc1ccccc1N1CCN(C(=O)CSc2nc3ccccc3nc2Cc2ccc(F)cc2)CC1 | 95% |
| CC(C)(C)OC(=O)N1CC=C2C(C#N)=C(N)C(C#N)(C#N)C(c3ccc4c(c3)OCO4)C2C1 (stereo not given) | 35% (active) |
| CCN(CC)S(=O)(=O)c1ccc2c(c1)N(CC(=O)N1CCN(c3cccc(C(F)(F)F)c3)CC1)C(=O)CO2 | 68% |
| CCCCCn1c(-c2cccc(C)c2)nc2ccccc21 | -2% (active) |
| CCN(CC)S(=O)(=O)c1ccc2c(c1)nc(CN(C)C(=O)c1cccc(Cl)c1)n2C | 71% |
| Cc1cccc2c(=O)c(N)c[nH]c12 | 105% |
| CN1C(=O)C2(c3ccccc31)N(c1ccccc1)C(=O)CS2(=O)=O (stereo not given) | 91% |
| CCn1c(=O)c(C(=O)Nc2cc(OC)c(OC)c(OC)c2)nc2ccccc21 | 89% |
| COc1ccc(NC(=O)c2ccco2)cc1NC(=O)COc1ccc(C)c(C)c1 | 49% |
| CCS(=O)(=O)N1CCc2cc(C(=O)N3CCN(c4ccccc4)CC3)ccc21 | 69% |
| COc1cccc(Cn2nnc3c(=O)[nH]c(C4CCCN(C(=O)c5ccc(C)cc5)C4)nc32)c1 (stereo not given) | 90% |
| Cc1ccccc1C(=O)Nc1ccc2oc(-c3ccc(Cl)c(Cl)c3)nc2c1 | 64% |
| COc1ccccc1CNC(=O)CCc1c(C)nc2cc(-c3ccccc3OC)nn2c1C | 58% |
| COC(=O)c1cc2occc2n1CC(=O)Nc1ccc(C(C)C)cc1 | 93% |

| Structure (SMILES) | survival |
| --- | --- |
| Cn1c(=O)oc2cc(S(=O)(=O)NC(Cc3ccccc3)C(=O)Nc3ccc(F)c(Cl)c3)ccc21 (stereo not given) | 83% |
| COc1cc(NC(=O)CC(C)S(=O)(=O)c2ccc3c(c2)CCN3C(C)=O)cc(OC)c1OC (stereo not given) | 92% |
| COc1ccc2c(c1)c(=O)c(C(=O)c1ccc(F)cc1)cn2CC(=O)Nc1ccc2c(c1)OCCO2 | 65% |
| O=c1cc2nc(-c3ccccc3)nc(SCc3cccc(Br)c3)n2[nH]1 | 98% |
| COc1ccc(NC(=O)CSc2nnc(NC(=O)Nc3ccccc3)s2)cc1OC | 86% |
| Cc1cccc(-c2nn3c(=O)cc(CN4CCN(C(=O)c5ccccc5Br)CC4)nc3s2)c1 | 100% |
| Cc1ccc(NC(=O)CCCn2c(=O)c3cccn3c3ccccc32)cc1C | 61% |
| Cc1ccccc1-c1nc(SCC(=O)NCc2ccco2)c2c(=O)n(C)c(=O)n(C)c2n1 | 71% |
| O=C(NC1CCCC1)c1ccc2c(=O)n(Cc3ccccc3)c(SCc3ccccc3F)nc2c1 | 0% (active) |
| Cc1cc(C)c2c(-n3cccc3)c(C(=O)NCC(C)c3ccccc3)sc2n1 (stereo not given) | 86% |
| COc1ccc(CNC(=O)C(CCSC)NS(=O)(=O)c2ccc3c(c2)oc(=O)n3C)cc1 (stereo not given) | 69% |
| CCOC(=O)c1oc2ccc(S(=O)(=O)n3nc(-c4cc(OC)cc(OC)c4)cc3N)cc2c1C | 111% |
| CCOC(=O)N1CCN(Cc2nc3cc(NC(=O)c4ccccc4Cl)ccc3n2C(C)C)CC1 | 70% |
| Cc1ccc2onc(CC(=O)Nc3cc(F)ccc3F)c2c1 | 48% |
| COc1cc(NC(=O)CCc2c(C)nc3nc(-c4cc(OC)cc(OC)c4)nn3c2C)cc(OC)c1 | 83% |
| COc1ccccc1Cc1nc2ccccc2[nH]c1=O | 54% |
| CN(C)c1ccc(CNC(=O)C2CCN(S(=O)(=O)c3ccc4c(ccn4C)c3)CC2)cc1 | 95% |
| COc1ccc(-c2nn3c(=O)cc(CN4CCN(C(=O)Nc5cc(C)ccc5C)CC4)nc3s2)cc1 | 99% |
| CC(C)c1ccc(C2=CC(c3cccc(Cl)c3)n3c(nc4ccccc43)N2)cc1 (stereo not given) | 76% |
| COc1cc(OC)c(NC(=O)CCc2c(C)nc3ncnn3c2C)cc1Cl | 97% |
| Cc1cccc(C(=O)NCCc2nc3ccccc3n2CCC(C)C)c1 | 99% |
| COc1cc(C2CC(=O)Nc3ccc4ccccc4c32)ccc1OC(=O)C(C)C (stereo not given) | 67% |
| CC(C)CCNC(=O)c1ccc2c(c1)nc1n2CCCCC1 | 86% |
| O=c1c2oc3ccccc3c2n(Cc2ccc(F)cc2)c(=O)n1Cc1ccco1 | 71% |

| Structure (SMILES) | survival |
| --- | --- |
| O=C(/C=C/c1ccccc1)Nc1nc2n(n1)C(c1ccc(F)cc1)C=C(c1ccccc1)N2 (stereo not given) | 44% (active) |
| COc1cc(OC)c(NS(=O)(=O)c2c(C(=O)N3CCCCCC3)c(C)n(C)c2C)cc1Cl | 68% |
| Cc1cc(=O)[nH]c2c(C)c(Cl)ccc12 | 93% |
| Cc1ccc(-n2cnc3cc(C(=O)NCc4ccccc4Cl)ccc32)c(C)c1 | 37% (active) |
| COc1ccc(-c2nc3ccccc3o2)cc1NC(=O)C(C)Oc1ccc(Cl)cc1Cl (stereo not given) | 38% (active) |
| CCCOc1ccc(N2CC(C(=O)Nc3cccc(Cl)c3Cl)CC2=O)cc1 (stereo not given) | 145% |
| COc1ccc(-n2nc(C(=O)N3CCN(c4ccccc4OC)CC3)c3c4ccccc4n(C)c3c2=O)cc1Cl | 123% |
| Cc1c(C(=O)OC2CCCC2)[nH]c2c1C(=O)CC(c1ccc(C(C)(C)C)cc1)C2 (stereo not given) | 89% |
| O=C(NCc1ccccc1)c1cccc(Nc2nc3ccccc3n3nnnc23)c1 | 71% |
| Cc1cccc(Cc2c(C)nc3nc(SCc4ccccc4Cl)nn3c2C)c1 | -9% (active) |
| CCOc1ccc(-c2cn3c(n2)sc2cc(C(=O)NCCc4ccc(OC)c(OC)c4)ccc23)cc1 | 49% (active) |
| CC(C)Oc1ccc(C(=O)Nc2nnc3n2CCS3)cc1 | 124% |
| O=C(Cn1ncc2c3ccccc3n(Cc3ccc(Cl)cc3)c2c1=O)NC1CCCCCC1 | 96% |
| CCC(C)OC(=O)/C(C#N)=C/c1ccc(-c2ccc(Br)cc2)o1 (stereo not given) | 43% (active) |
| CCOC(=O)c1ccc(N2C(=O)c3n[nH]c(-c4ccco4)c3C2c2ccc(C)cc2)cc1 (stereo not given) | 69% |
| CCc1c(C)sc2c1CCN(C(=O)Nc1ccc(F)c(Cl)c1)C2c1ccc(F)cc1 (stereo not given) | 46% (active) |
| COc1cc(C(=O)Nc2cccc(OCc3cc(=O)n4cc(C)sc4n3)c2)cc(OC)c1OC | 90% |
| O=C(O)c1ccc(C2Nc3ccccc3-c3nnc(SCc4ccc(Cl)cc4)nc3O2)cc1 (stereo not given) | 85% |
| Cc1cccc(N2CCN(C(=O)Cn3c(-c4cccs4)cc4ccccc43)CC2)c1C | 78% |
| Cc1cc(C)c(NC(=O)C2CCN(c3nn4c(=O)cc(C)nc4s3)CC2)c(C)c1 | 103% |
| CCc1nc2ccccc2n1CCO | 77% |
| COc1ccc(Cl)cc1NC(=O)c1nc(S(C)(=O)=O)ncc1N(Cc1ccc(C)cc1)Cc1ccco1 | 103% |
| COc1ccc(N(C)C(=O)CCn2cnc3onc(-c4ccc(F)cc4)c3c2=O)c(OC)c1 | 92% |
